Results on 66 molecules are retold here after the antibiotic and cytotoxicity screens of Wong et al. (2023).

The campaign covered roughly 39,000 compounds. About 3,300 (8.5%) were called active. What follows is part of a selection rich in actives, with near analogues and random picks from the rest.

In the assay the test system is HepG2. The experiment in a line: cytotoxicity call (relative viability < 0.9). Particulars: 10 µM.
For `Cc1noc(C)c1S(=O)(=O)Nc1ccc2c(c1)C(=O)N([C@@H](C)CO)C[C@@H](C)[C@H](CN(C)C(=O)Nc1ccccc1)OCCCC[C@@H](C)O2`, the cytotoxicity call was “inactive”.
Regarding `C[C@@H]1CN([C@H](C)CO)C(=O)c2cc(NS(=O)(=O)c3ccc(Cl)cc3)ccc2O[C@@H]1CN(C)Cc1ccc(Cl)c(Cl)c1`, the cytotoxicity call is “active”.
Regarding `C=CC1=C(C(=O)O)N2C(=O)[C@@H](NC(=O)/C(=N\OCC(=O)O)c3csc(N)n3)[C@H]2SC1`, the cytotoxicity call is “inactive”.
For the molecule `Cc1ccc(S(=O)(=O)N(C)C[C@H]2Oc3c(NS(=O)(=O)c4cccs4)cccc3C(=O)N([C@H](C)CO)C[C@@H]2C)cc1`, the cytotoxicity call is “inactive”.
The entry for `COc1ccc(NC(=O)N2C[C@@H](O)COC[C@@H]3O[C@H](CC(=O)NCc4ccccc4OC)CC[C@H]32)cc1` is “inactive”; for `O.O=C([O-])CC(O)(CC(=O)[O-])C(=O)[O-].[Li+].[Li+].[Li+]` it is “inactive”.
On to `CC(C)NC(=O)N(C)C[C@@H]1Oc2cc(C#Cc3cccc(F)c3)ccc2S(=O)(=O)N([C@@H](C)CO)C[C@@H]1C`, for which the cytotoxicity call was “inactive”.
The entry for `CN(C)CCCNC(=O)C[C@H]1CC[C@H]2[C@@H](COC[C@H](O)CN2S(=O)(=O)c2ccc(F)cc2)O1` is “inactive”.
Turning to `Cc1cc(O)c(C(=O)NC(C(=O)NC2C(=O)N3C(C(=O)O)=C(CSc4nnnn4C)CSC23)c2ccc(O)cc2)cn1` (stereo unspecified), the cytotoxicity call is “inactive”.
For the molecule `O=C(ON1C(=O)CCC1=O)c1ccccc1`, the cytotoxicity call was “inactive”.
In the case of `C[C@@H]1CN([C@H](C)CO)C(=O)c2cc(NC(=O)Nc3ccccc3)ccc2O[C@@H](C)CCCCO[C@@H]1CN(C)CC1CCCCC1` it was “inactive”; in that of `C[C@@H]1CN([C@H](C)CO)C(=O)c2cc(NC(=O)Nc3cccc4ccccc34)ccc2O[C@@H]1CN(C)Cc1ccc(C(=O)Nc2ccccc2N)cc1`, “active”; in that of `COCC#Cc1ccc2c(c1)O[C@@H](CN(C)C(=O)c1ccccc1F)[C@H](C)CN([C@@H](C)CO)S2(=O)=O`, “inactive”.
`C[C@H]1CN([C@@H](C)CO)C(=O)c2cc(NC(=O)Nc3cccc4ccccc34)ccc2O[C@H]1CN(C)Cc1ccccc1`: the cytotoxicity call was “inactive”.
As to `C[C@@H]1CN([C@@H](C)CO)C(=O)c2cc(NS(=O)(=O)c3ccc(Cl)cc3)ccc2O[C@@H](C)CCCCO[C@H]1CN(C)S(=O)(=O)c1ccccc1`, the cytotoxicity call was “inactive”.
Consider `COc1ccc(-c2oc3cc(OC)c(OC)c(OC)c3c(=O)c2OC)cc1`, for which the cytotoxicity call was “inactive”.
As for `Cc1noc(C)c1S(=O)(=O)N(C)C[C@@H]1Oc2ccc(NS(=O)(=O)c3ccc(F)cc3)cc2CC(=O)N([C@H](C)CO)C[C@@H]1C`, the cytotoxicity call was “inactive”.
Turning to `c1ccc(NC2CCCCC2)nc1`, the cytotoxicity call was “inactive”.
For `CC1C(=O)OC2C1CCC1(C)CCC(=O)C(C)C21` (stereo unspecified), the cytotoxicity call is “inactive”.
With `Cc1ccc(S(=O)(=O)Oc2ccc(/N=N/c3ccc(-c4ccc(/N=N/c5c(O)ccc6cc(S(=O)(=O)O)cc(S(=O)(=O)O)c56)c(C)c4)cc3C)cc2)cc1`, the cytotoxicity call was “inactive”.
Consider `COc1ccc(CN2C[C@@H](C)[C@H](OC)CN(C)C(=O)c3cc(NC(=O)c4nc5ccccc5s4)ccc3OC[C@H]2C)cc1`, for which the cytotoxicity call is “inactive”.
In the case of `CC(C)NC(=O)Nc1ccc2c(c1)C(=O)N([C@H](C)CO)C[C@@H](C)[C@@H](CN(C)CC1CCCCC1)OCCCC[C@@H](C)O2` it was “inactive”.
For `COc1ccc(NC(=O)Nc2ccc3c(c2)CC(=O)N([C@H](C)CO)C[C@H](C)[C@H](CN(C)Cc2ccc(Cl)c(Cl)c2)O3)cc1`, the cytotoxicity call is “active”.
As to `C[C@@H]1CN([C@@H](C)CO)C(=O)c2cccc(NC(=O)Nc3ccc(F)cc3)c2O[C@@H]1CN(C)C(=O)Nc1cccc2ccccc12`, the cytotoxicity call was “inactive”.
In the case of `C[C@H]1CN([C@@H](C)CO)C(=O)c2cccc(NC(=O)Nc3cccc4ccccc34)c2O[C@H]1CN(C)Cc1ccc2c(c1)OCO2`, the cytotoxicity call was “inactive”.
As to `COc1ccccc1CN1C(=O)c2ccccc2[C@@]2(Cc3ccccc3N(C3CC3)C2=O)[C@@H]1c1ccc(CO)cc1`, the cytotoxicity call is “inactive”.
Turning to `C[C@@H]1CCCCO[C@H](CN(C)Cc2ccc(Cl)c(Cl)c2)[C@@H](C)CN([C@@H](C)CO)C(=O)c2cc(NS(=O)(=O)c3ccc(F)cc3)ccc2O1`, the cytotoxicity call was “inactive”.
The entry for `COc1ccccc1NC(=O)N(C)C[C@H]1Oc2ncc(C#CCN(C)C)cc2C(=O)N([C@H](C)CO)C[C@@H]1C` is “inactive”; for `Cl.N=C(N)n1cccn1` it is “inactive”; for `CC(=O)N1CCC(C(=O)N2CCC(n3cc(C(C)(C)N)nn3)CC2)CC1` it is “inactive”.
For `C[C@@H]1CCCCO[C@@H](CN(C)C(=O)Cc2ccccc2)[C@@H](C)CN([C@@H](C)CO)C(=O)c2cc(NC(=O)NC3CCCCC3)ccc2O1`, the cytotoxicity call was “inactive”.
For `Cc1ccc(S(=O)(=O)N(C)C[C@H]2OCCCC[C@H](C)Oc3ccc(NC(=O)Nc4ccc(C(F)(F)F)cc4)cc3C(=O)N([C@H](C)CO)C[C@@H]2C)cc1`, the cytotoxicity call was “inactive”.
Regarding `Cn1cnc(S(=O)(=O)N2C[C@@H](O)COC[C@H]3O[C@H](CC(=O)NCc4cc(F)cc(F)c4)CC[C@@H]32)c1`, the cytotoxicity call was “inactive”.
For the molecule `C[C@@H]1CCCCO[C@@H](CN(C)C(=O)Nc2ccc(F)cc2)[C@@H](C)CN([C@H](C)CO)C(=O)c2cc(NS(=O)(=O)c3ccc(Cl)cc3)ccc2O1`, the cytotoxicity call was “inactive”.
As to `CO[C@H]1O[C@H](CO)[C@@H](OC(=O)Nc2ccccc2)[C@@H]2OC(=O)[C@@H](Cc3ccc4ccccc4c3)C/C=C/C[C@H](Cc3ccc4ccccc4c3)C(=O)O[C@@H]12`, the cytotoxicity call is “inactive”.
With `C[C@H]1CN([C@@H](C)CO)C(=O)c2cc(NS(C)(=O)=O)ccc2O[C@@H]1CN(C)C(=O)Nc1ccc(F)cc1`, the cytotoxicity call is “active”.
Turning to `COC(=O)[C@@H](Cc1ccc(-n2cc(COc3ccccc3/C=C(C)/C=C/C(=O)NO)nn2)cc1)N1CC2=CCCC=C[C@@H]2[C@H]1[C@H](O)Cc1ccccc1`, the cytotoxicity call was “active”.
On to `COc1cccc(O)c1O`, for which the cytotoxicity call is “active”.
Turning to `CNC(=O)C[C@H]1Nc2ccccc2NC1=O`, the cytotoxicity call is “inactive”.
In the case of `CC(C)NC(=O)Nc1cccc2c1O[C@H](CN(C)S(=O)(=O)c1ccccc1)[C@@H](C)CN([C@H](C)CO)C2=O` it was “inactive”; in that of `C[C@@H]1CN([C@H](C)CO)S(=O)(=O)c2ccc(-c3cccc(C#N)c3)cc2O[C@H]1CN(C)C(=O)c1ccncc1`, “inactive”.
Regarding `COc1ccc(NC(=O)Nc2ccc3c(c2)CC(=O)N([C@H](C)CO)C[C@H](C)[C@@H](CN(C)Cc2ccc(C(F)(F)F)cc2)O3)cc1`, the cytotoxicity call was “inactive”.
For `C[C@@H]1CCCCO[C@@H](CN(C)S(=O)(=O)c2cccs2)[C@@H](C)CN([C@@H](C)CO)C(=O)c2cc(NC(=O)C3CCCCC3)ccc2O1`, the cytotoxicity call was “inactive”.
The entry for `Cc1ccc(S(=O)(=O)N2CCOCC2)cc1NC(=O)CN1C(=O)CN(C)C1=O` is “inactive”; for `Cl.Nc1ccn(C2OC(CO)C(O)C2(F)F)c(=O)n1` (stereo unspecified) it is “active”; for `COCCOC(=O)N1C(=O)[C@@]2(c3cc(C#CCCO)ccc31)[C@H](C(=O)N1CCc3cc(OC)c(OC)cc3C1)[C@H]1C(=O)O[C@H](c3ccccc3)[C@H](c3ccccc3)N1[C@@H]2c1ccccc1OCCO` it is “active”.
As for `COc1ccc(S(=O)(=O)N(C)C[C@H]2Oc3ccc(NC(=O)Cc4ccccc4)cc3CC(=O)N([C@@H](C)CO)C[C@@H]2C)cc1`, the cytotoxicity call is “inactive”.
As to `CO[C@@H]1CN(C)C(=O)c2cc(NC(=O)C3CCOCC3)ccc2OC[C@@H](C)N(C(=O)C2CCOCC2)C[C@H]1C`, the cytotoxicity call is “inactive”.
Take `CC(C)NC(=O)N[C@H]1C=C[C@H](CC(=O)NCCCN(C)C)O[C@@H]1CO`: the cytotoxicity call was “inactive”.
In the case of `COc1ccc(S(=O)(=O)N(C)C[C@@H]2Oc3ccc(NS(=O)(=O)c4ccc(F)cc4)cc3C(=O)N([C@H](C)CO)C[C@@H]2C)cc1`, the cytotoxicity call was “inactive”.
In the case of `COc1ccc(NC(=O)[C@H]2[C@@H](c3ccc(C)cc3)CC(=O)N2C(=O)OCc2ccccc2)c2ncccc12`, the cytotoxicity call was “active”.
`C[C@@H]1CN([C@@H](C)CO)C(=O)c2cc(NS(C)(=O)=O)ccc2O[C@@H](C)CCCCO[C@H]1CN(C)CC1CC1`: the cytotoxicity call is “inactive”.
In the case of `C[C@@H]1CCCCO[C@@H](CN(C)C(=O)c2ccccc2)[C@@H](C)CN([C@@H](C)CO)C(=O)c2cc(NS(=O)(=O)c3ccc(Cl)cc3)ccc2O1` it was “inactive”; in that of `COc1ccc(NC(=O)Nc2ccc3c(c2)C(=O)N([C@@H](C)CO)C[C@@H](C)[C@@H](CN(C)Cc2ccc4c(c2)OCO4)OCCCC[C@@H](C)O3)cc1`, “inactive”; in that of `Cc1cnc(Nc2ccc(F)cc2Cl)nc1-c1c[nH]c(C(=O)N[C@H](CO)c2cccc(Cl)c2)c1`, “active”.
`C[C@H]1CN([C@@H](C)CO)C(=O)c2cccc(NC(=O)c3ccc(-c4nccs4)cc3)c2O[C@@H]1CN(C)Cc1ccc(-c2ccccc2)cc1`: the cytotoxicity call was “inactive”.
Consider `COc1ccc(CN(C)C[C@@H]2OCCCC[C@@H](C)Oc3ccc(NS(=O)(=O)c4ccc(F)cc4)cc3C(=O)N([C@H](C)CO)C[C@H]2C)cc1`, for which the cytotoxicity call was “inactive”.
As to `COc1ccc(S(=O)(=O)N[C@@H]2C=C[C@H](CC(=O)NCCc3ccncc3)O[C@H]2CO)cc1`, the cytotoxicity call is “inactive”.
As to `C[C@@H]1CCCCO[C@H](CN(C)Cc2ccc(Cl)c(Cl)c2)[C@H](C)CN([C@@H](C)CO)C(=O)c2cc(NS(C)(=O)=O)ccc2O1`, the cytotoxicity call is “active”.
In the case of `COc1cc2c(cc1OC)C(=O)OC2` it was “inactive”.
On to `CNC[C@H]1Oc2cc(C#CC(C)(C)O)ccc2S(=O)(=O)N([C@H](C)CO)C[C@H]1C`, for which the cytotoxicity call was “inactive”.
Consider `Cc1[nH]c(=O)[nH]c(=O)c1S(=O)(=O)N1CCC(C(=O)NCCC(C)C)CC1`, for which the cytotoxicity call is “inactive”.
Take `COc1ccccc1C#Cc1cnc2c(c1)C(=O)N([C@@H](C)CO)C[C@@H](C)[C@H](CN(C)C(=O)CC1CC1)O2`: the cytotoxicity call was “inactive”.
The entry for `Cc1noc(C)c1NC(=O)Nc1ccc2c(c1)CC(=O)N([C@H](C)CO)C[C@@H](C)[C@@H](CN(C)Cc1ccc(C(F)(F)F)cc1)O2` is “inactive”.
Take `O=C(C[C@H]1CC[C@H]2[C@@H](COC[C@H](O)CN2S(=O)(=O)c2cccc(F)c2)O1)NCCCN1CCOCC1`: the cytotoxicity call is “inactive”.
In the case of `C[C@@H]1CN([C@@H](C)CO)C(=O)c2cc(NC(=O)Nc3ccc4c(c3)OCO4)ccc2O[C@H]1CN(C)Cc1ccc(C(F)(F)F)cc1`, the cytotoxicity call is “inactive”.
